# Potency and affinity values are given separately. The source made the active and inactive calls. How the calls were made is not given here.
# Experiment: VEEV TC 83 infected cells, CPE inhibition, confirmatory, 50 µM top (AID 602455)
# Settings: series mostly up to 50 µM; inhibition: at the top concentration
row,Structure (SMILES),inhibition
1,O=C(Cc1cccs1)Nc1nccs1,-0.05% (inactive)
2,O=C(Cc1cccs1)Nc1nc2ccccc2s1,-7.05% (inactive)
3,O=C(Nc1nc2c(s1)CCCC2)c1cccs1,-13.8% (inactive)
